Source: PubChem BioAssay (Tox21)
Results filed as inconclusive are left out. Values without a mark were called inactive. Calls of active or inactive are those of the source. Calls come from the whole dose curve; as a rule, active = well fitted cell-killing curve with a large enough effect in the repeat runs; inconclusive = weak or mixed curves, or effect the other way; inactive = flat fitted curve, though single readings scatter.

Assay: qHTS assay to identify small molecule agonists of the TGF-beta/Smad signaling pathway - cell viability counter screen (AID 1346829); note: top concentration of the series differs between compounds; nearly all actives have a fitted effect of over 45% in size
Conditions: SBE-bla HEK293T viability, CellTiter-Glo luminescence, 5 h; series mostly up to 76.8 µM; activity change, negative = cytotoxicity: at the top concentration
Source text: National Center for Advancing Translational Sciences [NCATS]
NIH Chemical Genomics Center [NCGC]
U.S. Environmental Protection Agency [EPA]
National Institutes of Environmental Health Sciences [NIEHS]
National Toxicology Program [NTP]
U.S. Food and Drug Administration [FDA]
Transforming growth factor beta (TGF-beta) superfamily consists of a large number of structurally related dimeric proteins that act as hormones or local mediators in regulating a wide range of biological functions. This superfamily includes TGF-betas themselves, the bone morphogenetic proteins (BMPs) and the activins. These ligands induce oligomerization of serine/threonine receptor kinases and phosphorylate the cytoplasmic signaling molecules of Smad protein family. CellSensor SBE-bla HEK 293T cell line (Life Technologies, Carlsbad, CA), responsive to TGF-beta was used to screen Tox21 10K compound library for identification of agonists/antagonists of the Smad signaling pathway. This cell line contains a beta-lactamase reporter gene under control of the Smad binding element (SBE) stably integrated into HEK 293T cells. Also cytotoxicity of the compounds was tested in parallel by measuring the cell viability using CellTiter-Glo assay system in the same wells.
Tox21 Assay Protocol Summary:
SBE-bla HEK 293T cells were dispensed at 4,000/well in 6 uL of assay medium into black wall/clear-bottom 1536-well plates using a Multidrop Combi (ThermoFisher Scientific, Waltham, MA) dispenser. After the assay plates were incubated at 37 C and 5% CO2 for an overnight, 23 nL of compounds dissolved in DMSO, positive controls or DMSO only was transferred to the assay plate by a Pintool station (Kalypsys, San Diego, CA). The assay plates were incubated at 37 C and 5% CO2 for 5 hr. One uL of LiveBLAzer B/G FRET substrate (Life Technologies) was added using a Flying Reagent Dispenser (FRD, Aurora Discovery, San Diego, CA) and the plates were incubated at room temperature for 2 hr. Fluorescence intensity (405 nm excitation, 460 nm and 530 nm emissions) was measured using an Envision plate reader (PerkinElmer, Shelton, CT). For cytotoxicity read, 4 uL of CellTiter-Glo reagent (Promega Corporation, Madison, WI) was added to each well of the assay plates using FRD. After 30min incubation at room temperature, the luminescence intensity was measured using ViewLux plate reader (PerkinElmer).
% is set by controls: 0 for no effect and ±100 for the full control effect.

SMILES | activity change, negative = cytotoxicity | outcome
OC1CCCCC1c1ccccc1 (stereo not given) | 2.45% | 
O=C(O)COc1nn(Cc2ccccc2)c2ccccc12 | -0.304% [at 35.3 µM] | 
CCC(=O)OC(C)c1ccccc1 (stereo not given) | -6.03% | 
COCCc1ccc(OCC(O)CNC(C)C)cc1 (stereo not given) |  | inactive
CN(C)CCCNCCCN(C)C | 0.0195% | 
N[C@H]1CN(c2c(F)cc3c(=O)c(C(=O)O)cn(C4C[C@H]4F)c3c2Cl)CC12CC2 (stereo not given in full) | 0.814% [at 35.3 µM] | 
O=C(O)c1ccccc1OP(=O)(O)O | -2.27% [at 35.3 µM] | 
O=C1CCCCCCCCCCCN1 |  | inactive
CCOC(=O)CCC(C)=O | 16.6% | 
Nc1c[n+](N2CCOCC2)no1 | -7.04% [at 35.3 µM] | 
C=CCCCCCCCCC=O | 4.82% | 
O=C1CC2CC1C1CCCC21 (stereo not given) | 0.68% | 
Cc1ccc(=O)n(-c2ccccc2)c1 | 19.3% [at 35.3 µM] | 
CCCCCCCCCCCCN(CCCCCCCCCCCC)CCCCCCCCCCCC | 8.2% | 
c1cnc(N2CCN(Cc3ccc4c(c3)OCO4)CC2)nc1 | -6.37% [at 35.3 µM] | 
CCOc1ccc(C(=O)OCCN(CC)CC)cc1 | -12.3% [at 35.3 µM] | 
CC1(C)CO[C@@H](CC(=O)O)CN1 | 8.67% [at 35.3 µM] | 
Cc1cccn2c(=O)c(-c3nnn[nH]3)cnc12 | 2.08% [at 15.8 µM] | 
CCCCCCCCCCCC | 1.09% | 
CC/C=C\CC/C=C/C(OCC)OCC | 25.5% | 

SMILES | activity change, negative = cytotoxicity | outcome
CCOC(=O)Nc1ccc(NCc2ccc(F)cc2)nc1N | -1.83% [at 35.3 µM] | 
COC(C)(C)CCCC(C)CC=O (stereo not given) | 11.3% | 
CC/C=C\CC/C=C/CO | 1.69% | 
CC(=O)OCC(=O)[C@@]1(O)CCC2C3CCC4=CC(=O)CC[C@]4(C)C3[C@@H](O)C[C@@]21C (stereo not given in full) | 8.1% [at 35.3 µM] | 
N=C(N)c1ccccc1 | -4.32% | 
CCCN1CCCC[C@H]1C(=O)Nc1c(C)cccc1C | -6.8% [at 35.3 µM] | 
C1CN(CCOCCN2CCOCC2)CCO1 | 0.427% | 
CC1=CC(C)C(C=O)CC1 (stereo not given) | -18.8% | 
FC(F)OC(Cl)C(F)(F)F (stereo not given) | -11.7% | 
CCCCNC(=O)NCCCC | -3.76% | 
CC(=O)Nc1c(I)cc(I)c(C(=O)O)c1I | 7.94% [at 35.3 µM] | 
CCCCC(CC)COC(=O)c1ccccc1O (stereo not given) | 7.89% [at 35.3 µM] | 
CCOC(=O)[C@H](CCc1ccccc1)N[C@@H](C)C(=O)N1[C@H](C(=O)O)C[C@@H]2CCC[C@@H]21 | -0.426% [at 35.3 µM] | 
COC(=O)CC(C)=O | 8.55% | 
OC(CCN1CCCCC1)(c1ccccc1)C1CC2C=CC1C2 (stereo not given) | -4.62% [at 35.3 µM] | 
NS(=O)(=O)c1ccc(C(=O)O)cc1 | -6.59% [at 35.3 µM] | 
CC(C)NC(=O)NC(C)C | -6.51% | 
CC(=O)CC(C)C | 13.4% | 
CC(C)CNCC(C)C | 1.87% | 
Cc1sccc1Br | -1.31% [at 35.3 µM] | 
